# In PubChem BioAssay AID504462 (Sanford-Burnham Center for Chemical Genomics, 2011):
# Screen size: about 340,000 compounds; about 1,700 (0.5%) were called active. The sample holds actives, similar compounds and a random draw of the others, so the mix is not that of the screen. Values without a mark were called inactive. Cut-off read from the data, not from the text of the source: active = inhibition above about 40%; inactive = the rest.
# Molecular target: Cysteine protease ATG4B (Homo sapiens) (UniProt Q9Y4P1)
# Sequence (Q9Y4P1 whole entry, looked up): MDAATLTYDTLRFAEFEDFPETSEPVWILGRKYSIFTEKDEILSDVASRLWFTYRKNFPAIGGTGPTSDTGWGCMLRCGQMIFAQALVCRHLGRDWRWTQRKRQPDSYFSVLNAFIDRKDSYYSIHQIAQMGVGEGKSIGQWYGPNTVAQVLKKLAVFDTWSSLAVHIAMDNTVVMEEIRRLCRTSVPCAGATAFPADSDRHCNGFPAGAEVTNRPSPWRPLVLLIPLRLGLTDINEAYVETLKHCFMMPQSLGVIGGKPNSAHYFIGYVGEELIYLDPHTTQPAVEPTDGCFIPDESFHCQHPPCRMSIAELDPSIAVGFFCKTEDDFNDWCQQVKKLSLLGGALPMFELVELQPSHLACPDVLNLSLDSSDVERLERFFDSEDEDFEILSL
# Test: ATG4B protease inhibitors, primary screen, biochemical, fluorescence, uHTS (AID 504462)
# Conditions: ATG4B cleavage of LC3-PLA2, NBD-HPC fluorescence, 1 h; at 8.33 µM; active compounds read high
row,Structure (SMILES),inhibition
1,CCn1c2ccccc2c2cc(CC(N)=O)ccc21,25%
2,CO/N=C/c1ccc(N2CCN(C(=O)c3cccc(Cl)c3)CC2)c([N+](=O)[O-])c1,-0.58%
3,CC1CCCC(NC(=O)c2cc(-c3ccncc3)nc3ccccc23)C1C (stereo not given),-8.76%
4,N#CCN(C(=O)COC(=O)C1CC2CCCC(C1)C2=O)c1ccccc1 (stereo not given),1.42%
5,CC(=O)c1c(C)n(-c2ccc(N(C)C)cc2)c2ccc(OCC(N)=O)cc12,82.1% (active)
6,COc1ccc(OC)c2c(N)c(C#N)c(C(F)(F)C(F)(F)F)nc12,3.2%
7,Cc1c(/C=N\NC(=O)c2cc3ccccc3o2)c2ccccc2n1C,-15.2%
8,CNS(=O)(=O)c1cccc(C(=O)NC2CCCc3ccccc32)c1 (stereo not given),5.31%
9,CCCCCCCC1(C)NC(=O)N(CC(=O)Nc2cc(C)on2)C1=O (stereo not given),-10.1%
10,COc1ccc(C(=O)CC(=O)c2ccc(C)cc2)c(O)c1,1.97%
11,CCC1OC(c2ccc([N+](=O)[O-])cc2)=Nc2ccccc21 (stereo not given),-2.62%
12,O=C(NCC1COc2ccccc2O1)C1(c2ccccc2)CCCC1 (stereo not given),4.25%
13,CCOC(=O)C(C)Sc1nc2ccccc2c(=O)n1CC1CCCCC1 (stereo not given),41.4% (active)
14,COc1ccccc1Oc1ccc(N/C=C2/CCCC2=O)cc1,1.94%
15,Cc1cc(N(C)C)cc(C)[n+]1[O-],1%
16,CCc1cccc(C)c1N1C(=O)CN(Cc2ccccc2)C1=S,88.4% (active)
17,CC(=O)Nc1ccc(C(=O)Nc2nc(-c3cc(C)n(Cc4ccccc4)c3C)cs2)cc1,43.1% (active)
18,O=C1c2ccccc2C(=O)N1CCC(c1ccccc1)c1ccco1 (stereo not given),15.9%

row,Structure (SMILES),inhibition
1,CN(C)C(=O)c1ccc(NC(=O)COC(=O)c2cc3c(s2)CCCCC3)cc1,-5.46%
2,CC(OC(=O)c1ccc(-n2cnnn2)cc1)C(=O)NCc1ccccc1 (stereo not given),-0.42%
3,CC(=O)c1cc(-c2ccccc2)n(CCC(=O)NC2CCCCCC2)c1C,-4.01%
4,CC1(OC(=O)C2CCCC2)C(=O)C=C2C=C(c3ccc(C#N)cc3)OC=C2C1=O (stereo not given),45.7% (active)
5,CCc1ccc2c(c1)C(c1ccc([N+](=O)[O-])cc1)=NNC(c1ccccc1)=N2,61% (active)
6,Cc1nc([N+](=O)[O-])nn1C12CC3CC(CC(Br)(C3)C1)C2,2.28%
7,N#Cc1c(-c2ccc(F)cc2)nc(-c2ccccc2)[nH]c1=O,5.66%
8,COc1ccc(NC(=O)CSc2nnc(Cc3ccccc3)c(=O)n2N)cc1,-4.35%
9,CCOCCCn1c(SCC(=O)Nc2cc(OC)ccc2OC)nc2ccccc2c1=O,4.76%
10,O=C(O)c1ccccc1/C=N/Nc1ccc(S(=O)(=O)Nc2ccc(Cl)cc2)cc1[N+](=O)[O-],1.28%
11,O=[N+]([O-])/C=C/c1ccc2c(ccn2Cc2ccccc2)c1,5.14%
12,Cc1ccc(NNC(=O)C2CCC2)cc1C,-8.25%
13,Cc1ccc(CNC(=O)c2cccnc2Cl)cc1,-10.1%
14,COC(=O)c1ccc(CNC(=O)Cn2cc(C)c(=O)[nH]c2=O)cc1,-5.77%
15,Cc1sc2nc(CC(N)=O)[nH]c(=O)c2c1-c1ccccc1,5.21%
16,COc1cnc(-c2ccccn2)nc1Oc1ccc(C(C)(C)C)cc1,59.3% (active)
17,C=C(C)CSc1nc(N)c2c3c(sc2n1)CCC3,17.7%
